Each structure is given as a SMILES string. Results filed as inconclusive are left out. Calls of active or inactive are those of the source. The calls were made as follows: active = hit-call score of the fitted dose curve at least 0.9, where 1 is the maximum; inconclusive = response in the unintended direction; inactive = score below 0.9.

The AC50 is the concentration giving half of the maximal activity seen.

The target of assay [1] is human Serotonin, 5-Hydroxytryptamine Receptor 3 (5HT3), HTR3A (gene 3359) (UniProt P46098). The experiment in a line: NVS_LGIC_h5HT3: NovaScreen (NVS) Ligand-Gated Ion Channel Assay for human Serotonin, 5-Hydroxytryptamine Receptor 3 (5HT3) (AID 2283325). A digest of the protocol: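 Initially tested at 25 uM in duplicate, then up to 50 uM in concentration-response for actives, compounds competed with a radioligand for HEK293-derived human 5-HT3 receptor. Bound counts were measured by filtration and scintillation at 1 h; loss of signal versus DMSO.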
Chain of human Serotonin, 5-Hydroxytryptamine Receptor 3 (5HT3), HTR3A (gene 3359) (P46098 whole entry, looked up): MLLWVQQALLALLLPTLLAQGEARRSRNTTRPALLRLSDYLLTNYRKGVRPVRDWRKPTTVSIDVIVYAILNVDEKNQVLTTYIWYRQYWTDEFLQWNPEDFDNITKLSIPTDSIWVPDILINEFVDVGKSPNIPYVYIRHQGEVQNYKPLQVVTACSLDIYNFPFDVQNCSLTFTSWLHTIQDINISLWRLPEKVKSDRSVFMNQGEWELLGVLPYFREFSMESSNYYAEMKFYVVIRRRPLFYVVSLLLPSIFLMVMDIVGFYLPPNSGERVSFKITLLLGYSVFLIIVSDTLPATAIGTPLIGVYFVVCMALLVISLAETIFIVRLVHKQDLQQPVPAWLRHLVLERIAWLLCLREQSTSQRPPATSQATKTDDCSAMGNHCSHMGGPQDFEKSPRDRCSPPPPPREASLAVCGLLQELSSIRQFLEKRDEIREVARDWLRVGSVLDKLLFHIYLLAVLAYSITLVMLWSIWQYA

The target of assay [2] is rat Oxytocin Receptor (OXT), Oxtr (gene 25342) (UniProt P70536). The experiment in a line: NVS_GPCR_rOXT: NovaScreen (NVS) G Protein-Coupled Receptor Assay for rat Oxytocin Receptor (OXT) (AID 2283330). In short, it runs like this: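 Binding to rat uterine membrane receptor was followed by scintillation counting of filter-trapped radioligand after 1 h. A 25 uM duplicate single-point screen preceded concentration series with a top of 50 uM. Signal loss was analysed relative to DMSO.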
Chain of rat Oxytocin Receptor (OXT), Oxtr (gene 25342) (P70536 whole entry, looked up): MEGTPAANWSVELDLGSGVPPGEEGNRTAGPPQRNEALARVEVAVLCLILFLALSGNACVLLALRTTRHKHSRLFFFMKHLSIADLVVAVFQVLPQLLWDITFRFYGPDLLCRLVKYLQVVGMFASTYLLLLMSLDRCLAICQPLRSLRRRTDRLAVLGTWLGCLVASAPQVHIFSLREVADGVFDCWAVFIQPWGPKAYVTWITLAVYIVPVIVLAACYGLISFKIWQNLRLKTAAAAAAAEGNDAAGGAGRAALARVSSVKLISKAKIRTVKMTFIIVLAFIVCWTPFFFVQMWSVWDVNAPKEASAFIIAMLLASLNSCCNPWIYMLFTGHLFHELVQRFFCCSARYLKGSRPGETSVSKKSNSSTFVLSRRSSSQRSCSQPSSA

Assay [3] addresses human Peripheral-type Benzodiazepine Receptor (PBR), TSPO (gene 706) (UniProt P30536). The experiment in a line: NVS_MP_hPBR: NovaScreen (NVS) Membrane Protein Assay for human Peripheral-type Benzodiazepine Receptor (PBR) (AID 2283331).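 Also: hits reduce radioligand binding relative to DMSO baseline.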 A digest of the protocol: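 Using human colon-derived membranes, this one-endpoint binding test reads radioligand loss by scintillation after 1 h. Screening started at 25 uM in duplicate, with positive and negative controls on every plate, and actives moved to dose series.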

Assay [4] in a line: NVS_IC_rCaBTZCHL: NovaScreen (NVS) Ion Channel Assay for Calcium Channel, Type L, Benzothiazepine Site (CaBTZCHL) (AID 2283337). A digest of the protocol:
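Rat cortical membrane preparation incubated 1.5 h with compound and benzothiazepine-site radioligand; loss of filter-bound counts versus DMSO marks displacement. Initial duplicate testing at 25 uM, actives followed up in concentration series.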

Assay [5] concerns the target bovine Gamma-Aminobutyric Acid Type A Receptor Agonist (GABAR Agonist), GABRA1 (gene 780973) (UniProt P08219). The experiment in a line: NVS_LGIC_bGABAR_Agonist: NovaScreen (NVS) Ligand-Gated Ion Channel Assay for bovine Gamma-Aminobutyric Acid Type A Receptor Agonist (GABAR Agonist) (AID 2283338). In short, it runs like this:
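Radioligand binding to bovine cerebellar membranes in agonist format, read by filter-based scintillation counting after 1 h. Primary screen in duplicate at 25 uM, with actives followed in concentration series. Gain of signal versus DMSO.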

The subject of assay [6] is guinea pig Histamine Receptor (H2), gene 100729734. The experiment in a line: NVS_GPCR_gH2: NovaScreen (NVS) G Protein-Coupled Receptor Assay for guinea pig Histamine Receptor (H2) (AID 2283342). In short, it runs like this: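 Guinea pig striatal membrane preparation with specific radioligand; bound counts measured by filtration and scintillation 1 h post-dosing, DMSO as baseline. Chemicals passing a 25 uM duplicate screen were titrated to a 50 uM maximum.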

Assay [7] deals with bovine Estrogen Receptor (ER), ESR1 (gene 407238) (UniProt P49884). The experiment in a line: NVS_NR_bER: NovaScreen (NVS) Nuclear Receptor Binding Assay for bovine Estrogen Receptor (ER) (AID 2283345).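 Also: actives lower the bound radioligand count which means they displace the ER ligand.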 In short, it runs like this: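 Bovine uterine membranes; tritiated or iodinated radioligand; competitive displacement; 18 h; scintillation read; DMSO negative control; 25 uM duplicates, then concentration series for actives.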
Chain of bovine Estrogen Receptor (ER), ESR1 (gene 407238) (P49884 whole entry, looked up): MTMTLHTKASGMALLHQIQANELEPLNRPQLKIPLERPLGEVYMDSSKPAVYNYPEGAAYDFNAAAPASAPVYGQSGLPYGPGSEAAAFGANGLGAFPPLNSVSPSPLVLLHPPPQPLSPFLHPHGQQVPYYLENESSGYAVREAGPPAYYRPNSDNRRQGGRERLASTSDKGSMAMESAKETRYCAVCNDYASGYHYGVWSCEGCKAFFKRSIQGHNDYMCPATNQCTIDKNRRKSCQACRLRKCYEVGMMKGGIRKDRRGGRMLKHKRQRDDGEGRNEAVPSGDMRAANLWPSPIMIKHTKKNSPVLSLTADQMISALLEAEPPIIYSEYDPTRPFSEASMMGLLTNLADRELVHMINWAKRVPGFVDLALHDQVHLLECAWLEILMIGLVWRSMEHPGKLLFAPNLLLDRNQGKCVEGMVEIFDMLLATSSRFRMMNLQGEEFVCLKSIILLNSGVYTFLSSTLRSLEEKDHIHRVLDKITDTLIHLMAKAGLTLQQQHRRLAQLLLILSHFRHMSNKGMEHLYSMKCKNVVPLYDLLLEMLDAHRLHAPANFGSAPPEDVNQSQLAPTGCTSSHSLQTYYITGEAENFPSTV

In assay [8] the target is rat Thyrotropin Releasing Hormone Receptor (TRH), Trhr (gene 25570) (UniProt Q01717). As to the kind of experiment: NVS_GPCR_rTRH: NovaScreen (NVS) G Protein-Coupled Receptor Assay for rat Thyrotropin Releasing Hormone Receptor (TRH) (AID 2283329).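 Also: hit means lower bound tracer signal versus DMSO baseline.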 In short, it runs like this:
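Test compounds are screened at 25 uM in duplicate against radioligand binding in rat forebrain membranes, with active pairs followed up over a concentration range. Detection uses filter-based radiodetection after a 4 h exposure.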

The target in assay [9] is human Constitutive Androstane Receptor (CAR), NR1I3 (gene 9970) (UniProt Q14994). As to the kind of experiment: NVS_NR_hCAR_Antagonist: NovaScreen (NVS) Nuclear Receptor Binding Assay for human Constitutive Androstane Receptor Antagonism (CAR) (AID 2283344). In short, it runs like this:
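Single 25 uM duplicate primary screen, with concentration-series follow-up on actives. Cell-free binding format run in antagonist mode, TR-FRET signal taken 1 h post-dose; activity is signal loss relative to DMSO.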

Assay [10] shares this target. As to the kind of experiment: NVS_NR_hCAR_Agonist: NovaScreen (NVS) Nuclear Receptor Binding Assay for human Constitutive Androstane Receptor Agonism (CAR) (AID 2283328). In short, it runs like this: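 Actives from a 25 uM duplicate screen were retested in singleton concentration series to 50 uM max. Biochemical TR-FRET assay on extracted CAR protein measured 1 h post-dose, with signal increase over DMSO control.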

For assay [11], the target named is rat Glutamate, NMDA Agonist Site (GluNMDA), Grin1 (gene 24408) (UniProt P35439). The experiment in a line: NVS_LGIC_rGluNMDA_Agonist: NovaScreen (NVS) Ligand-Gated Ion Channel Assay for rat Glutamate, NMDA Agonist Site (GluNMDA) (AID 2283327). In short, it runs like this: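 Radioligand displacement at the agonist site on rat forebrain membrane preparations, read by filter scintillation after 1 h. Chemicals were first run at 25 uM in duplicate; those passing threshold were titrated to a 50 uM maximum.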

In assay [12] the target is Small conductance calcium-activated potassium channel protein 1 (Rattus norvegicus) (UniProt P70606). As to the kind of experiment: NVS_IC_rKCaCh: NovaScreen (NVS) Ion Channel Assay for rat Potassium Channel, Ca2+ Act., VI (KCaCh) (AID 2283336). In short, it runs like this: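 Filter-based scintillation counting of radioligand bound to rat forebrain membrane preparations, measured 1 h after compound addition. Primary screen used 25 uM in duplicate, with concentration-response follow-up; signal decrease relative to DMSO marks activity.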
Chain of Small conductance calcium-activated potassium channel protein 1 (Rattus norvegicus) (P70606 whole entry, looked up): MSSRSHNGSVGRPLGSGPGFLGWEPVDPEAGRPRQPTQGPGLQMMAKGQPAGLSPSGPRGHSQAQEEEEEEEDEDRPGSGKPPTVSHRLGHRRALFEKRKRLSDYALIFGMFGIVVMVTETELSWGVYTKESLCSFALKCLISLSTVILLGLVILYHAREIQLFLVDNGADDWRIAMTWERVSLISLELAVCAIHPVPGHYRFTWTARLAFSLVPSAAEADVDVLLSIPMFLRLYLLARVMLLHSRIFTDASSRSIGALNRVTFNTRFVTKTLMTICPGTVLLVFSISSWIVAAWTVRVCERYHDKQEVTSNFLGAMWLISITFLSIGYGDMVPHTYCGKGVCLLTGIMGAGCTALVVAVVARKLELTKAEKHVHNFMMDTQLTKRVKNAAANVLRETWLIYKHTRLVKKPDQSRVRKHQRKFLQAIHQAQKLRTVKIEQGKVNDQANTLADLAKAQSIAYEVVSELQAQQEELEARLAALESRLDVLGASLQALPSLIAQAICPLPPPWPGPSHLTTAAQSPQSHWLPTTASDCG

Assay [13] concerns the target rat Glycine Receptor, Strychnine-sensitive (GlyRStrySens), Glra1 (gene 25674) (UniProt P07727). The experiment in a line: NVS_LGIC_rGlyRStrySens: NovaScreen (NVS) Ligand-Gated Ion Channel Assay for rat Glycine Receptor, Strychnine-sensitive (GlyRStrySens) (AID 2283341). A digest of the protocol: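 Radioligand displacement on rat spinal cord membranes, 1 hr, filter scintillation read-out. Single-concentration duplicate screen at 25 uM; chemicals meeting threshold (e.g., 30% inhibition) rerun in concentration-response up to 50 uM. Loss of binding fitted versus DMSO.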

The next assay relates to NCBI gene 100848466. The experiment in a line: NVS_NR_bPR: NovaScreen (NVS) Nuclear Receptor Binding Assay for bovine Progextron Receptor (PR) (AID 2283343).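 Also: actives lower bound radioligand signal below DMSO meaning displacement of the label.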 A digest of the protocol:
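Steps: bovine uterine membranes were dosed with chemical alongside radioligand, incubated 18 hours, then radiodetected by scintillation counting. Initial testing used 25 uM in duplicate; confirmed actives were rerun as concentration series.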

The target of assay [14] is rat Gamma-Aminobutyric Acid Type A Receptor, Non-Selective (GABAR-NonSelective), Gabra1 (gene 29705) (UniProt P62813). As to the kind of experiment: NVS_LGIC_rGABAR_NonSelective: NovaScreen (NVS) Ligand-Gated Ion Channel Assay for rat Gamma-Aminobutyric Acid Type A Receptor, Non-Selective (GABAR-NonSelective) (AID 2283326). In short, it runs like this:
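Compounds were first screened in duplicate at 25 uM, with actives run as singleton concentration series (max 50 uM). Binding of a radioligand to rat whole-brain GABA-A preparation was measured by filtration and scintillation counting after 1 h, DMSO baseline.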

Assay [15] concerns the target Voltage-gated inwardly rectifying potassium channel KCNH2 (Homo sapiens) (UniProt Q12809). As to the kind of experiment: NVS_IC_hKhERGCh: NovaScreen (NVS) Ion Channel Assay for human Potassium Channel ERG (KhERGCh) (AID 2283333). In short, it runs like this: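 Membranes from CHO cells expressing human ERG; displacement of radioligand measured by filtration and scintillation after 0.75 h. Single-concentration duplicate screen at 25 uM, then concentration-response for actives; DMSO baseline.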

Assay [16] concerns the target rat Glutamate, MK-801 Agonist Site (GluNMDA_MK801), Grin1 (gene 24408) (UniProt P35439). The experiment in a line: NVS_LGIC_rGluNMDA_MK801_Agonist: NovaScreen (NVS) Ligand-Gated Ion Channel Assay for rat Glutamate, MK-801 Agonist Site (GluNMDA_MK801) (AID 2283340). In short, it runs like this:
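Rat forebrain membrane preparation; MK-801-site radioligand binding read by filtration and scintillation after 1.5 h. Single-point 25 uM duplicate screen, followed by singleton concentration series to 50 uM max; DMSO baseline.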

Chain of human Peripheral-type Benzodiazepine Receptor (PBR), TSPO (gene 706) (P30536 whole entry, looked up): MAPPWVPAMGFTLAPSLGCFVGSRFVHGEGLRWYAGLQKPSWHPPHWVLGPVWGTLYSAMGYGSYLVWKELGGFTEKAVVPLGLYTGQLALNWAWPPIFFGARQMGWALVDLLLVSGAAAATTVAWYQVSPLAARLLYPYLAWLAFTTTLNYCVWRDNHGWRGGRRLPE
Chain of human Constitutive Androstane Receptor (CAR), NR1I3 (gene 9970) (Q14994 whole entry, looked up): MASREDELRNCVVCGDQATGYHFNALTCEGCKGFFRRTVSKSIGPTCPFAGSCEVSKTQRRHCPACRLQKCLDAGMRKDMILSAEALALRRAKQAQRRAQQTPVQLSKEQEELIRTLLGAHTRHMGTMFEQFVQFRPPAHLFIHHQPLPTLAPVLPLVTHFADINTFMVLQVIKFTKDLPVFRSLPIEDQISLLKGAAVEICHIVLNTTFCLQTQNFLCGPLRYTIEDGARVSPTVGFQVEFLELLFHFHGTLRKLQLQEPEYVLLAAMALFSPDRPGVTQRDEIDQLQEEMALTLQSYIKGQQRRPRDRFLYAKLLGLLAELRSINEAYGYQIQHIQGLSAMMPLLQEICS
Chain of rat Glycine Receptor, Strychnine-sensitive (GlyRStrySens), Glra1 (gene 25674) (P07727 whole entry, looked up): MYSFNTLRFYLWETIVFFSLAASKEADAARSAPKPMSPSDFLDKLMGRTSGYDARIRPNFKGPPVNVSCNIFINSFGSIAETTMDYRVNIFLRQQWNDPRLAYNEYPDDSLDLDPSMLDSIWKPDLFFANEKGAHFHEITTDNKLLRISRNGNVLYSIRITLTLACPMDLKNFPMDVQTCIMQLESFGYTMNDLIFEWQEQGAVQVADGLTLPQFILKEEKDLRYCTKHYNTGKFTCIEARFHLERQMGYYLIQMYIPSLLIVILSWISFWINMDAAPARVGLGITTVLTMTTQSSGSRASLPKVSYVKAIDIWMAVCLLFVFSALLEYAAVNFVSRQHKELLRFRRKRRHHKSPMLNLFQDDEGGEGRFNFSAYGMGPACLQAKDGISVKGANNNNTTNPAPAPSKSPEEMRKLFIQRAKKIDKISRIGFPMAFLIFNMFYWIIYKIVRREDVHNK
Chain of rat Thyrotropin Releasing Hormone Receptor (TRH), Trhr (gene 25570) (Q01717 whole entry, looked up): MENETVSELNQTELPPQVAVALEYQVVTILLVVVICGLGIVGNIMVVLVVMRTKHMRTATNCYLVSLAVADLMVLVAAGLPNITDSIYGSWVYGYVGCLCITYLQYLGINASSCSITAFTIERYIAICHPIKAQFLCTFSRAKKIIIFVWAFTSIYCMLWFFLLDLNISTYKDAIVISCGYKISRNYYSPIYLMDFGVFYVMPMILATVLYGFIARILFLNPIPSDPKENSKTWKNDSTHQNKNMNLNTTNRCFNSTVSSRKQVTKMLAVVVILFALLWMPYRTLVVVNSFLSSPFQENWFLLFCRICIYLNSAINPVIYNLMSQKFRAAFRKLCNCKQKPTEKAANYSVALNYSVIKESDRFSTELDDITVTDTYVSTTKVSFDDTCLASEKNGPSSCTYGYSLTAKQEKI
Chain of bovine Gamma-Aminobutyric Acid Type A Receptor Agonist (GABAR Agonist), GABRA1 (gene 780973) (P08219 whole entry, looked up): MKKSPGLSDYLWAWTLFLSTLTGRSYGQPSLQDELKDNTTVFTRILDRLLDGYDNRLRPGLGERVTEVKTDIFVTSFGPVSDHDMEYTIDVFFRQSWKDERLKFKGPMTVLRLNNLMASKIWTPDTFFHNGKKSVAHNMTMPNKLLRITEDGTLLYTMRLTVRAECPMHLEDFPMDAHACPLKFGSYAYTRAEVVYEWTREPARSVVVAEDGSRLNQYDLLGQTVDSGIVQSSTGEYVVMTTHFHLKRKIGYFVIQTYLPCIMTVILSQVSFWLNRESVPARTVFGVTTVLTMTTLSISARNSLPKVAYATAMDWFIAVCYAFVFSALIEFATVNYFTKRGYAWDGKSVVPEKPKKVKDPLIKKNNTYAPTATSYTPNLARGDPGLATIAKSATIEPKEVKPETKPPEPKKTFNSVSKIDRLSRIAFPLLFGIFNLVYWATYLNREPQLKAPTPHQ
Chain of rat Gamma-Aminobutyric Acid Type A Receptor, Non-Selective (GABAR-NonSelective), Gabra1 (gene 29705) (P62813 whole entry, looked up): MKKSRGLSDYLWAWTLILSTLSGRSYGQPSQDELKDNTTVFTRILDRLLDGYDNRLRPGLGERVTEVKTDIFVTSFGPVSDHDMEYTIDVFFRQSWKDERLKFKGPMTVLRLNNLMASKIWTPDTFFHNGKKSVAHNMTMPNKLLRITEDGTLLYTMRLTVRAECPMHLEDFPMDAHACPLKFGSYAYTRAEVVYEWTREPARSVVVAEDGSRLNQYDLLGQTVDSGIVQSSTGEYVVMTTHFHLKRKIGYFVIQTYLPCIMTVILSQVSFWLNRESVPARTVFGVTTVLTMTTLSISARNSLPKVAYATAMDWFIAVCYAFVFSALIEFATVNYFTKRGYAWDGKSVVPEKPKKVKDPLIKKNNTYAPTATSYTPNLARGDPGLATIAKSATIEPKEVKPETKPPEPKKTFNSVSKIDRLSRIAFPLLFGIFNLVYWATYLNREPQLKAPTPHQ

`CCCCCCCCCC[N+](C)(C)CCCCCCCCCC`: the outcome in assay [1], in assay [5] and in [7] was inactive. The concentration at half-maximal activity (AC50) was 18.6 µM (active) in assay [2], 21.5 µM (active) in [3], 4.34 µM (active) in assay [4] and 9.87 µM (active) in [6].

For the compound `CCNc1nc(NC(C)C)nc(SC)n1`, the call in [8] and in assay [9] was inactive.

Take `O=C(O)C(F)(F)C(F)(F)C(F)(F)C(F)(F)C(F)(F)F`: the call in assay [1] and in assay [10] was inactive.

In the case of `CC(c1ccc(O)cc1)(c1ccc(O)cc1)c1ccc(O)cc1`, in assay [11], the compound was classed as inactive. In addition, the AC50 in assay [7] is 3.72 µM (active).

As for `O=C(NC(=O)c1cc(F)c(F)cc1Cl)Nc1cc(F)ccc1N1CCC(C(=O)O)CC1`, the result in [2], in assay [12] and in assay [13] was inactive.

In the case of `Cc1cc(O)ccc1Cl`, in [3], the AC50 was 2.64 µM (active). Also, in [7], the outcome was inactive.

As to `CC(C)(c1ccccc1)c1ccc(O)cc1`, the result in assay [3] and in [12] was inactive. In addition, the AC50 with NCBI gene 100848466 was 19.2 µM (active); in assay [7] it was 11.5 µM (active) [middle of 4 runs].

As for `CO/C=C(/C(=O)OC)c1ccccc1COc1cccc(C(F)(F)F)n1`, the half-maximal activity concentration (AC50) in assay [3] is 4.21 µM (active). Also, the result in [7] was inactive.

Turning to `CCCCCCOC(=O)c1ccccc1C(=O)OCCCCCC`, the compound was called inactive in assay [14] and in assay [15].

As to `Oc1ccc(C(c2ccc(O)cc2)(C(F)(F)F)C(F)(F)F)cc1`, the AC50 in assay [11] was 19.5 µM (active); in assay [2], 13.6 µM (active); in [16], 19.8 µM (active); with NCBI gene 100848466 it was 9.12 µM (active); in assay [9], 0.00229 µM (active). In [13], the outcome was inactive.

Turning to `O=C(N[C@H]1CN2CCC1CC2)c1cc2ccoc2cn1`, the AC50 in [1] is 1.35 µM (active).
